Screens as filed in PubChem BioAssay.
Hits are enriched below; roughly 11% of the tested compounds scored in any of these assays.
IMPase inh – cell-permeable inhibitors of inositol monophosphatase (IMPase); P97697; CHO-M1 cells, IP1 accumulation, HTRF TR-FRET ratio; inhibition (IP1 accumulation), % at 46.1 µM; 120,000 tested, under 10 active; AID 901; active means well fitted curve in the direction sought with a large enough effect in the signal ratio, not every such curve was filed as active; inconclusive means small, poorly fitted or top-dose-only effect, or a change in a side signal; inactive means no such curve, though single readings can be large or run the other way; the % refers to the signal ratio;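 further: cells stimulated with carbachol in lithium chloride buffer; higher means more IMPase inhibition seen as more IP1 and lower FRET ratio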
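Measured: the HTRF emission ratio (665/620 nm) plus the 620 nm donor channel, each fitted to the Hill equation to give AC50. Cells were CHO-M1 given compounds up to 46 uM and a 30 min carbachol stimulation at 37C.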
IMPase Li inh – IMPase inhibition in cells with lithium potentiation; CHO-M1 cells, IP1 TR-FRET (IP-One), carbachol + lithium; Potency, µM (series often up to 59.4 µM), hits mostly inhibitors; actives 0.35% (n = 210,000); AID 1457; active means well fitted inhibition curve with a large enough effect; inconclusive means small, poorly fitted or top-dose-only effect; inactive means no such curve, though single readings can be large or run the other way;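 further: IP1 builds up when IMPase is blocked and the TR-FRET signal falls; nearly all actives have a fitted effect of over 50% in size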
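Readout is a homogeneous TR-FRET IP1 immunoassay (Ex 320, Em 665 and 620), where raised cytosolic IP1 lowers signal. Cells were CHO-M1 treated 30 min at 37C with test compounds plus a little lithium; AC50 values came from Hill-equation fitting.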
HPGD block – HPGD (human) dehydrogenase inhibition; actives 4.3% (n = 150,000); AID 894; P15428; purified HPGD, NADH fluorescence kinetic, PGE2 substrate; Potency, µM, hits mostly inhibitors
Target sequence (P15428 whole entry, looked up): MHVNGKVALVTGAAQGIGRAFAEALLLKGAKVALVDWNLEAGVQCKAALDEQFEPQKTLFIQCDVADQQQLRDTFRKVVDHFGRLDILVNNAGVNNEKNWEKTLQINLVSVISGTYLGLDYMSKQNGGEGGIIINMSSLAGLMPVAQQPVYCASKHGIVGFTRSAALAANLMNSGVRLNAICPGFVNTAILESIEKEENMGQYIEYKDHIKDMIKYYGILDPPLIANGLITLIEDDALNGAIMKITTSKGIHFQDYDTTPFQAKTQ
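20 nM HPGD preincubated 15 min at room temperature with compound in 50 mM Tris-HCl pH 8, 0.01% Tween 20. Started with 1 mM NAD+ and 30 uM prostaglandin E2; NADH fluorescence (360/450 nm) read 5 times over 30-s intervals, last minus first.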
PNC inhibitor – inhibitors of perinucleolar compartment assembly | PC3M PTB-GFP, PNC prevalence imaging, 16 h; stronger effect = lower value | activity change (PNC), negative = inhibition, % at 10 µM | actives 3.1% (n = 140,000) | AID 2417;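 active means readout at or below -70, meaning at least 70% loss of cells showing the perinucleolar compartment, a nuclear body marking cancer cells; inconclusive means readout between -30 and a set limit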
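Read-out is percentage of cells bearing a perinucleolar compartment, from automated 20x imaging of fixed, Hoechst-stained PC3M PTB-GFP cells. Cells were seeded 4 h, then exposed 16 h to compound (23 nl of library stock) in duplicate plates.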
ALDH1A1 inh – ALDH1A1 (human) enzyme inhibition; P00352; Purified ALDH1A1, NADH fluorescence, propionaldehyde substrate; actives 7.3% (n = 220,000); Potency, µM (doses to about 75.3 µM), most hits filed as inhibitors
Target sequence (P00352 whole entry, looked up): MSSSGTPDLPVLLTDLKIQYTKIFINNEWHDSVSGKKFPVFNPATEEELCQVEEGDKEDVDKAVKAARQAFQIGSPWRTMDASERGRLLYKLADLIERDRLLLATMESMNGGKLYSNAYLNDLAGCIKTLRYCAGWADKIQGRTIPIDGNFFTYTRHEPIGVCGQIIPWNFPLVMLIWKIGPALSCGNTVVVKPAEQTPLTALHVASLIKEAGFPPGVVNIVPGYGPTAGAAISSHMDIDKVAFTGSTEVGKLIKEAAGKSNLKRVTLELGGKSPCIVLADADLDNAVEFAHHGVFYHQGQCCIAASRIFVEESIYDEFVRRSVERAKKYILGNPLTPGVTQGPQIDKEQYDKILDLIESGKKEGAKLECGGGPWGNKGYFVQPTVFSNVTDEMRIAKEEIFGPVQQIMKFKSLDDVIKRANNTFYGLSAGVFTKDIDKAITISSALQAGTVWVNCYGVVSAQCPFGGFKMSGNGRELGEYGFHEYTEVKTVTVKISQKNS
Hits are given with their value; i = inactive; ? = inconclusive; nt = no result given; [ ] = dose if it differs, or a comment. Unless noted, the call rests on the fitted dose curve; in most records, active means well fitted inhibition curve with a large enough effect (not every such curve was filed as active); inconclusive means small, poorly fitted or top-dose-only effect, or another doubt; inactive means no such curve, though single readings can be large or run the other way.

SMILES	IMPase inh	IMPase Li inh	HPGD block	PNC inhibitor	ALDH1A1 inh
COc1ccc(Oc2ncc3nc(-c4cc(F)cc(F)c4)c(=O)n(C[C@H]4CCCO4)c3n2)cc1	nt	i	nt	nt	?
COc1ccc(CNC(=O)/C=C/c2ccco2)cc1OC	nt	i	nt	nt	3.55µM
CCOC(=O)Cn1c(-c2nonc2NC(=O)c2ccccc2F)nc2ccccc21	i	i	?	-108	?
Oc1cccc2ccc(SSc3ccc4cccc(O)c4n3)nc12	nt	i	0.56µM	nt	4µM
Cc1cccc(N2CCN(C(=O)c3cc(C)oc3C)CC2C)c1 (configuration not stated)	nt	i	i	?	i
Cc1cccc(CNc2nc(-c3ccccc3CN(C)C)nc3ccccc23)c1	nt	i	i	nt	i
O=c1cc(O)cc(/C=C/c2ccc(O)c(O)c2)o1	nt	i	?	nt	?
CC1CCN(S(=O)(=O)c2ccc3nc(-c4ccccn4)cc(C(=O)NCCN(C)Cc4ccccc4)c3c2)CC1	nt	i	nt	nt	i
CC1=NNC(=O)/C1=C\c1cn(-c2ccccc2)nc1-c1ccc(F)cc1	nt	i	nt	nt	?
O=c1[nH]c(=O)n(CCO)c2nnn(Cc3ccccc3)c12	i	i	28µM	?	i
Cc1ccc(N2CC(C(=O)OCc3ccc([N+](=O)[O-])cc3)CC2=O)cc1 (configuration not stated)	i	i	25.1µM	i	11.2µM
O=C(c1ccc(C#CC2(O)CCCCC2)cc1)N1CCN(C(c2ccccc2)c2ccccc2)CC1	i	i	i	i	25.1µM
Nc1nc(CSC(=S)N2CCCCC2)nc(Nc2ccccc2)n1	nt	i	nt	nt	25µM
COCC(=O)N1CCc2nc(-c3ccccc3)c3c(c2C1)CO[C@@H](C)C3	nt	i	i	nt	i[13.5 µM]
CCOC(=O)C(C(=O)OCC)c1cc(Br)c2noc3c2c1C(=O)c1ccccc1-3	i	i	?	-83	10µM
Cc1nn(C)cc1S(=O)(=O)N1CCN(Cc2cccc(Cl)c2)CC1	nt	i	nt	nt	22µM
CCN(CC)c1ccc(/C=N/Nc2cccc(C)c2)c(O)c1	i	i	22.4µM	?	10µM
Cc1ccc(S(=O)(=O)N2CCCOC2CNC(=O)C(=O)NCc2ccncc2)cc1 (configuration not stated)	nt	i	i	?	?
COc1ccccc1-c1nnc2sc(COc3ccc(Cl)cc3Cl)nn12	i	i	1.26µM	i	i
CCOC(=O)c1c(C)[nH]c(-c2csc(C)n2)c1C	nt	i	nt	nt	i
CCOC(=O)c1c(NC(=O)c2noc3c2CCCC3)sc(C)c1C	i	i	?	i	22µM
Cc1ccc(C)c(NC(=O)Cn2nnc(C(=O)NCc3cccs3)c2N)c1	i	i	i	i	i
COC(=O)c1cc(COC(=O)c2nc3nccc(C)n3n2)oc1C	nt	i	nt	nt	?
CCc1c2c(nc3ccc(OC)cc13)COC2	nt	i	?	nt	?
CN(C(=O)c1ccc(=O)n(Cc2ccc(Cl)cc2)c1)c1ccccc1	nt	i	nt	nt	14.1µM
SMILES	IMPase inh	IMPase Li inh	HPGD block	PNC inhibitor	ALDH1A1 inh
OB(O)c1ccc(Cl)s1	nt	i	i	nt	i
CC(C)Oc1ccc2c(=O)c3cc(C(=O)O)ccc3oc2c1	i	i	?	nt	?
Cc1nc2ccc(S(=O)(=O)NCC(=O)N3CCc4ccccc4C3)cc2s1	i	i	i	-97	i
S=C(c1ccc2c(c1)OCO2)N1CCCCC1	i	i	i	i	i
COc1cccc(/C=C2\N=C(SC)SC2=O)c1OC	i	i	25µM	-91	32µM
COc1ccc(C)cc1-n1nnnc1SCC(=O)NC(=O)NCc1ccco1	i	i	i	-81	13µM
N#Cc1nc(-c2ccco2)oc1NCc1cccnc1	i	i	?	i	?
OC[C@@H]1O[C@@H](n2cnc3c(NC4CCCC4)ncnc32)[C@@H](O)[C@H]1O	i	nt	nt	nt	nt
CCCCCC1(C)NC(=S)N(c2ccccc2)N1 (configuration not stated)	nt	i	nt	nt	?
CC(C)(C)C(=O)Nc1nc2c(s1)CN(Cc1ccccc1)CC2	nt	i	nt	nt	32µM
COC1C[C@@H](O[C@@H]2C(C)C(=O)OC(C)C(C)[C@H](OC(C)=O)C(C)C(=O)[C@@]3(CO3)CC(C)C(OC3OC(C)CC(N(C)C)[C@H]3OC(C)=O)C2C)OC(C)[C@@H]1OC(C)=O (some centres not stated)	nt	i	i	nt	i
CNC(=O)CC1C(=O)N(c2ccc(OC)cc2)C(=S)N1NC(=O)c1cccc(F)c1 (configuration not stated)	nt	nt	nt	nt	i
NC(=O)C1CCN(C(=O)CCC(=O)c2ccc(Br)cc2)CC1	nt	i	nt	nt	i
CCOc1ccccc1NC(=O)CN(C)S(=O)(=O)c1ccc(OC)c(C)c1	i	i	16µM	i	?
CC(C)(C)NS(=O)(=O)c1ccc(CCC(=O)NCc2cccnc2)cc1	i	i	i	?	?
COc1cccc(C2c3c(oc4ccc(Cl)cc4c3=O)C(=O)N2c2cc(C)on2)c1OC (configuration not stated)	i	i	i	-136	i
Cc1ccc(NN2C(=O)C=C(c3ccccc3)C2=O)cc1	nt	i	nt	nt	15.8µM
Cc1ccc(-c2nc(NC(=O)CSc3cc(C)c4ccccc4n3)ns2)cc1	i	i	12.6µM	i	i
COc1cc2c(cc1NC(=O)CSc1ccc(C)cc1)oc1ccccc12	i	i	?	i	i
CC1=C/C(=N\NC(=O)c2ccc(O)cc2)CC1	i	nt	nt	i	i
CC(=O)Nc1ccc(S(=O)(=O)Oc2ccc3c(c2)C(C)=CC(C)(C)N3)cc1	nt	i	i	-109	i
COc1ccc(/C=C(\C#N)C(=O)OCC(=O)Nc2ccc(-c3nc4ccc(C)cc4s3)cc2)cc1	nt	i	nt	nt	?
O=C(CN1C(=O)C2CC=CCC2C1=O)NCC(=O)Nc1ccc(F)c(F)c1F (configuration not stated)	nt	i	nt	nt	i
O=C(CN1CCc2ccccc2C1)NC1CCCC1	nt	i	nt	nt	i
CCCCn1c(SCc2cccc([N+](=O)[O-])c2)nc2ccsc2c1=O	nt	i	i	i	?
SMILES	IMPase inh	IMPase Li inh	HPGD block	PNC inhibitor	ALDH1A1 inh
Cc1ccc(C(=O)N2CCCC(c3nc4c(nnn4Cc4ccccc4)c(=O)[nH]3)C2)cc1 (configuration not stated)	i	i	3.5µM	?	?
N#CC[N+]1(Cc2ccccn2)CCCC1	nt	i	i	nt	i[13.5 µM]
COc1ccccc1N(C(=O)c1ccncc1)c1nc(-c2ccc([N+](=O)[O-])cc2)cs1	nt	i	i	i	11.2µM
COc1ccc(NS(=O)(=O)c2cc(C)ccc2NC(=O)c2cc(C)oc2C)cc1	i	i	i	i	7.94µM
COc1ccc2c(c1)C(=O)C(=O)N2	nt	i	i	i	22µM
COc1ccc(NCC(=O)Nc2ccc(C#N)cc2)cc1Cl	i	i	i	i	10µM
COC(=O)c1sccc1NC(=O)CN(C)NS(=O)(=O)c1ccc([N+](=O)[O-])cc1	i	i	i	i	1.6µM
O=C(COC(=O)CC12CC3CC(CC(Br)(C3)C1)C2)NC(=O)NCc1ccco1	i	i	i	i	i
CN(Cc1nc(-c2cccs2)no1)CC1(N2CCOCC2)CCCCC1	nt	i	nt	nt	i
